Test results published in the supplement of paper PMC6555819.

What follows are sequences tested on VDR:RXRa (NR concentration 270 nM, RXRa partner concentration 90 nM) (assay: PBM binding z-score (relative to random genomic background probes); higher = stronger binding; sequences stand for … in GC…GCGATTGACAGCGTAGAATGAAGG).
Procedure: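 Protein-binding microarray (Agilent 4x180K custom design, double-stranded 60-nt probes: 5' GC cap, 34-nt variable region, 24-nt constant primer region; full probe sequence given). Purified or IVT nuclear receptor:RXRα heterodimers (3:1 NR:RXRα, mostly 270:90 nM) or homodimers were incubated for 1 h in PBS with 2% milk and no ligand, then detected with Alexa488 antibodies. Fluorescence from o1-orientation probes (~5 replicates averaged) was converted to z-scores against 500 random hg19 background probes. Variable regions are seed direct-repeat (DR0–DR5) sites, all their single-nucleotide variants and half-site ablations.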

Compared with GCTATTTGTTGAAAGGGCAACCGAATGATTCTCG, TCTTATAGATCAAGCAGGTTAAGAAAGCCTGAGT is higher in PBM binding z-score: 0.521 for the first, 0.894 for the second.

Compared with TTTTGTAGATCAAAGGTTAAGAAAGCCGAAGCCT, CCTACTGGGCCAAAAAGGTCGTTGATGCCGATAA is higher in PBM binding z-score: 1.41 for the first, 2.79 for the second.

First: ATCTCTAGGTAACAACTTCAGTGAAAGAGAGGAC
Second: CGGAGTAGGTTATGGGGCATTCAGGCAACGGTGA
The PBM binding z-score of the first is higher: 0.366 for the first, 0.00597 for the second.

Compared with CGAACTAGGTCTTCCAGGACAGTGAATACATTGA, CCGACTGGGGCAAGGGTTACCATACTCAGTACGA is lower in PBM binding z-score: -0.0143 for the first, -0.292 for the second.

First: CAGCCTAGGTCAGGGCCAGAATAGGAGGAACGTT
Second: TAGCCTAGGTTATTGGGCCAGTATAGTACGCATC
The PBM binding z-score of the first is higher: 0.0945 for the first, -0.034 for the second.

Going from CTACAAAGGTGAACAAGGTCGTTGATTACTATTC to ATATGTAGGTTAAGGGTCAATCAGGTTGGTTCGC, the PBM binding z-score falls from 6.38 to 5.61.

Going from CATACAGGCTCAGCTAGGCCAGAGTAGGGACGGC to ACTATTAGTTGAGACGAGCGCAACCGATAGGTTG, the PBM binding z-score rises from -0.721 to -0.385.

Compared with AGAACGAGGGCACGCTGAGTTGATAGTAGAGTAG, TCAAATAGGTAAACAGGTGAAAGTCCGTAAGTTA is lower in PBM binding z-score: 2.38 for the first, 1.18 for the second.

Going from TTACCAAGGTGAGATGAGGTCGTTGATCCAACTC to ATCGAAAGCTCGAGGTGAGTATAGAGAAAGGGAA, the PBM binding z-score falls from 4.7 to -0.459.

First: CCTTACGGGTCAAGGTTATAGAACGGGTGGTACG
Second: CCTTCTGGGCCAAGGTCATTGATCAGTCAAAGCA
The PBM binding z-score of the first is higher: 3.42 for the first, 3.17 for the second.

Going from CCTACTGGGCCACGATAGGTCATTGATTCAGTGA to CCGACTGGGGCATAAGGTTATCATAAGCCAGCCC, the PBM binding z-score falls from 1.15 to 0.25.

Compared with CCTACTGGGCCCAAGGTCATTGATTCCAATGCTC, GCGACTGGGGCATCAGCAGGTTGCCATAACTTAA is lower in PBM binding z-score: 3 for the first, -0.532 for the second.

Going from TTACCAATGTGAAGGTCGTTGATCCCTCTGTAGA to CAACCTAGGTCAAGGTCAAAGTCGGTTTGTGCCA, the PBM binding z-score rises from 1.17 to 5.45.

Going from GCAGACAGGTGAAATGCAGGTAACTCAGGGTGGC to ATATGTAGGTTACATCCGGGTCATTGAGGCTATG, the PBM binding z-score rises from -0.417 to 5.02.

Compared with CCGACTGGGGCATAACGTTACCATAAGCCAGCCC, CCGACTGGGGCAGAAAGGTTACCAAACCATCCGG is higher in PBM binding z-score: -0.52 for the first, 0.877 for the second.

Going from CGTACTGGGCCACGAAAGGTCATTGATTCAGTGA to ATCGAAAAGTCGTGAGGTGAGTATACAGAAAGGC, the PBM binding z-score falls from 4.47 to -0.173.

Going from CTACCAACGTGAACAAGGTCGTTGATTACTATTC to AGTCAAAGTTCACCTAGGTAACGTAAGATATGCT, the PBM binding z-score rises from 2.05 to 4.74.

First: ATCTCTAGGTAAGACTCAGTTCGGTGAAGAACGC
Second: AATAGCAGGCCAAGGGTCACTCAAGATTAGTCCG
The PBM binding z-score of the first is lower: 0.216 for the first, 2.92 for the second.

First: CAAACTAGGTCAAGGTCCAAGTCGGTTTGTGCCA
Second: CCTCGGAGGACAACAGGAGGTTAGAGCTGCCAGA
The PBM binding z-score of the first is higher: 2.18 for the first, -0.265 for the second.

First: GCTATAAGTTGAAAGGGCAACCGAATGATTCTCG
Second: ATAATGAGGTTACCAAAGATCAGGGAAACGCTTG
The PBM binding z-score of the first is lower: 0.931 for the first, 1.81 for the second.
